Source: PubChem BioAssay (The Scripps Research Institute Molecular Screening Center)
Hits are enriched below; roughly 2.9% of the tested compounds scored in any of these assays.
PLCg1 inh: inhibitors of human phospholipase C gamma1. P19174. purified PLC-gamma1, fluorogenic substrate, fluorescence. inhibition, % at 12.2 µM. actives 0.84% (n = 370,000). AID 720700; in the data active means inhibition above about 9.5%
Target sequence (P19174 whole entry, looked up): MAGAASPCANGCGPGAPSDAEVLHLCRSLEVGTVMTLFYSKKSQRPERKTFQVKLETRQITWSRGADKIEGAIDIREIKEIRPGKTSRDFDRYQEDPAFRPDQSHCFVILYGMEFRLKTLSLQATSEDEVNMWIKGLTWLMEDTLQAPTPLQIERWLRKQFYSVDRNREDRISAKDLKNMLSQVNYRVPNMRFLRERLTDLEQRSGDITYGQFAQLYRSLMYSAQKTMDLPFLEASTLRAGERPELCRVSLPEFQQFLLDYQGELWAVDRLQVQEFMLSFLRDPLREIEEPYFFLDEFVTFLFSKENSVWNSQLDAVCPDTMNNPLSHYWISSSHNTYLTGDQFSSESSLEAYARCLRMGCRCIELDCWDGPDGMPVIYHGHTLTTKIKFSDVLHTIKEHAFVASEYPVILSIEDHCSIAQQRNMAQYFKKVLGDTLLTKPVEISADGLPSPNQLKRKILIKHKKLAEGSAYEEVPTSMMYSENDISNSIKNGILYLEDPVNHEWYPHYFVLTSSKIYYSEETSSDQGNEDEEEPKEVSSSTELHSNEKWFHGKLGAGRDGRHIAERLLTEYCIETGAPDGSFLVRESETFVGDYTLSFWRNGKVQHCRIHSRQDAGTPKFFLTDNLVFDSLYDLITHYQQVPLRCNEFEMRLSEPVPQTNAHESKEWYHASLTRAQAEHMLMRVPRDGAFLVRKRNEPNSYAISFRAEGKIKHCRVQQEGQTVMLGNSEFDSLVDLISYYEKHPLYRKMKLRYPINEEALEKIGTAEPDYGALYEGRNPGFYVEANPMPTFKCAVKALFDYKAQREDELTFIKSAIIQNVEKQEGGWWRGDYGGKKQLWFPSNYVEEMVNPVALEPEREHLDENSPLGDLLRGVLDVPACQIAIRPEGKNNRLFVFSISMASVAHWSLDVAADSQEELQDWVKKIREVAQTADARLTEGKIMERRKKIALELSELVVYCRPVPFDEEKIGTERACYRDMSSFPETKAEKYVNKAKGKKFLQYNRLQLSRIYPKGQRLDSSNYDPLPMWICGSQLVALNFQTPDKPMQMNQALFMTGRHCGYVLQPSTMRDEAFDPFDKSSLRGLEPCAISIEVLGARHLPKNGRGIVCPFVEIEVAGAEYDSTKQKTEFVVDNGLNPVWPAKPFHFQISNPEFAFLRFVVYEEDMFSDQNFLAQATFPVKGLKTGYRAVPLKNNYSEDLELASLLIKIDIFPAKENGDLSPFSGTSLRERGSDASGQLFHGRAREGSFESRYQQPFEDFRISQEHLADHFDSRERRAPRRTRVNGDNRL
ADAM17 inh: inhibitors of human ADAM17; P78536; recombinant ADAM17, EDANS/DABCYL FRET peptide cleavage; inhibition, % at 6.95 µM; actives 0.83% (n = 370,000);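 active means inhibition above the mean of compounds lying between control limits plus 3 SD, set per campaign, cut at about 8.5% in these data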
PLC-beta3 inh: PLC-beta3 (human) inhibition, primary screen. Q01970. Purified PLC-beta3, fluorogenic substrate, fluorescence. inhibition, % at 12.2 µM. actives 0.18% (n = 370,000). AID 720704; in the data active means inhibition above about 11%
ADAM10 inh: inhibits human ADAM10 | O14672 | recombinant ADAM10, EDANS/DABCYL FRET peptide cleavage, 3 h | inhibition, % at 7 µM | actives 0.62% (n = 370,000);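 active means inhibition above a per-campaign cutoff equal to the mean of compounds falling between control-based bounds plus 3 SD, cut at about 20% in these data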
proKLK7 act: activators of human kallikrein-7 zymogen; P49862; purified proKLK7, EDANS-DABCYL substrate fluorescence; 100% is mature enzyme control, 0% vehicle; activation, % at 7 µM; actives 0.9% (n = 370,000); AID 652039;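 active means activation above the mean of all tested compounds plus 3 SD, computed per campaign excluding outliers beyond control limits, cut at about 13% in these data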
proKLK7 act conf: proKLK7 activation, confirmation; AID 686949; actives 68% (n = 3,200); activation, % at 7 µM; purified proKLK7, EDANS-DABCYL substrate fluorescence; scaled: vehicle 0, mature enzyme 100; shares compounds with proKLK7 act;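 active means activation, as change over the incubation, above the mean of all tested compounds plus 3 SD, cut at about 13% in these data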
EDANS-DABCYL int: fluorescence interference counter-screen for KLK7 activators. shares compounds with proKLK7 act. EDANS-DABCYL substrate fluorescence interference, no enzyme, 4 h; solvent 0%, active enzyme control 100%. activation, % at 7 µM. actives 80% (n = 3,200);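 active means activation above the all-compound mean plus 3 SD, ignoring values outside control-based bounds, cut at about 4.8% in these data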;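 further: value is the 4 h activation minus the activation read at time zero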
EDANS interf: optically interferes with EDANS-DABCYL fluorescence, kallikrein-7 activator counter-screen. EDANS-DABCYL peptide fluorescence interference, no enzyme. EC50, µM. actives 20% (n = 250). AID 720493. shares compounds with proKLK7 act;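 active means compounds that raise the fluorescence signal in this interference counterscreen, with EC50 at or below 10 µM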;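 further: intact quenched peptide substrate alone read at 355 nm excitation and 520 nm emission; signal is fluorescence gain from T0 to T4 after four hours at room temperature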
Of the large screens only hits and unclear results are named; the others gave an inactive call (follow-up assays come after a bar, where shown).

Cc1c(O)ccc2c(CC(=O)N[C@@H](Cc3ccccc3)C(=O)O)cc(=O)oc12	proKLK7 act 36.2 | proKLK7 act conf 64.8 | EDANS-DABCYL int 61.3
O=C(COC(=O)CCC(=O)c1cccs1)Nc1cccc(S(=O)(=O)N2CCOCC2)c1	none
Nc1ccc2c(C(F)(F)F)cc(=O)oc2c1	proKLK7 act 36.1 | proKLK7 act conf 87.9 | EDANS-DABCYL int 85.7
Cc1ccsc1-c1n[nH]c(=S)n1CC(C)C	none
O=c1c2ccccc2n(CC(O)CN2CCCCC2)c2ccccc12 (stereo not given)	proKLK7 act 33.8 | proKLK7 act conf 28.8 | EDANS-DABCYL int 28.6
Cc1cc(N2CCCC2)nc2ccc(NC(=S)NCCCOC(C)C)cc12	proKLK7 act 16 | proKLK7 act conf 14 | EDANS-DABCYL int 12 | EDANS interf inactive
CSc1nc2n(n1)C(c1ccccn1)C1=C(CC(C)(C)CC1=O)N2 (stereo not given)	none
CCCC(=O)N1CCN(c2nnc(-c3ccccc3)c3ccccc23)CC1	none
CCN1CCN(c2nc(-c3ccccc3)c3ccccc3n2)CC1	proKLK7 act 28 | proKLK7 act conf inactive | EDANS-DABCYL int inactive
N=c1c(C(=O)NCCc2ccccc2)cc2c(=O)n3ccccc3nc2n1CC1CCCO1 (stereo not given)	proKLK7 act 99 | proKLK7 act conf inactive | EDANS-DABCYL int 7.7
Cc1ccc(C)c(NC(=O)CCNS(=O)(=O)c2ccc3[nH]c(=O)oc3c2)c1	none
COc1ccccc1NC(=O)c1ccc(S(=O)(=O)N2CCCC2)cc1	none
N#C/C(=C\c1c(Oc2ccccc2Cl)nc2ccccn2c1=O)C(=O)NC1CCS(=O)(=O)C1 (stereo not given)	none
Cc1ccc2cc(CCNC(=O)C(C)(C)C)c(=O)[nH]c2c1	none
CCCN1CCN(C(=S)Nc2ccc3nc(N4CCN(CC)CC4)cc(C)c3c2)CC1	proKLK7 act 20 | proKLK7 act conf inactive | EDANS-DABCYL int 6.5
N=c1c(C(=O)NCc2ccco2)cc2c(=O)n3ccccc3nc2n1CCc1ccccc1	proKLK7 act 16 | proKLK7 act conf inactive | EDANS-DABCYL int inactive
CC(=O)Nc1ccc(Nc2nnc(-c3ccc(C)c(S(N)(=O)=O)c3)c3ccccc23)cc1	none
N#Cc1c(N)n(CCc2ccc(F)cc2)c2nc3ccccc3nc12	proKLK7 act 32 | proKLK7 act conf inactive | EDANS-DABCYL int inactive
O=C(NCc1cccnc1)c1cccn2c(=O)c3sccc3nc12	proKLK7 act 19 | proKLK7 act conf 67 | EDANS-DABCYL int 74
COC(=O)C1=CN(Cc2ccc(OC)c(OC)c2)C=C(C(=O)OC)C1c1cccc(O)c1	proKLK7 act 17 | proKLK7 act conf inactive | EDANS-DABCYL int inactive
Cc1ccc(S(=O)(=O)N(CC(=O)Nc2cccnc2)c2cccc([N+](=O)[O-])c2)cc1	none
CCOc1ccccc1C(=O)Oc1ccc2ccc(=O)oc2c1	proKLK7 act 190.2 | proKLK7 act conf 304.6 | EDANS-DABCYL int 248.4
O=S(=O)(c1ccc(NC(=S)Nc2ccccc2)cc1)N1CCOCC1	none
Cc1ccc2nc3c(cc(C(=O)NCC4CCCO4)c(=N)n3C3CCCC3)c(=O)n2c1 (stereo not given)	proKLK7 act 80.8 | proKLK7 act conf 71.9 | EDANS-DABCYL int 81.0
COc1cccc(OC)c1C(=O)Nc1ccc2c(c1)OCCO2	none
O=C(Nc1ccc(F)c(Cl)c1)C1CC(=O)n2c(nc3ccccc32)N1 (stereo not given)	none
CC1CCCC(C(=O)OCc2ccccc2)N1 (stereo not given)	none
O=C(Nc1ncccn1)c1ccc([N+](=O)[O-])o1	proKLK7 act 817 | proKLK7 act conf 834 | EDANS-DABCYL int 835
CCOn1c(-n2nc(C)cc2C)nc2ccccc2c1=O	none
O=C(OCC(=O)N1CCN(C(=O)c2ccco2)CC1)c1ccccc1NCCO	proKLK7 act 21.5 | proKLK7 act conf 30.6 | EDANS-DABCYL int 31.3
CCOC(=O)C1=CN(CC)S(=O)(=O)NC1c1cccc(OC)c1 (stereo not given)	none
CC(C)(C)C(=O)Nc1ccc(/C=C/C(=O)c2ccco2)cc1	proKLK7 act 78 | proKLK7 act conf 53 | EDANS-DABCYL int 48
O=C(Nn1c(-c2ccc(F)cc2)nc2ccccc2c1=O)c1cccnc1	none
O=C(Nc1ncc(Cc2ccc(Cl)cc2Cl)s1)c1ccc([N+](=O)[O-])cc1	none
COc1cc(-c2cc(=O)c3ccc(O)cc3o2)cc(OC)c1OC	proKLK7 act 14.9 | proKLK7 act conf inactive | EDANS-DABCYL int 8.7
CS(=O)(=O)N(CC(=O)NCCSc1ccccn1)c1ccc(F)cc1	none
CCN1CCN(c2cc(C)c3cc(NC(=S)N4CCN(c5ccccc5F)CC4)ccc3n2)CC1	proKLK7 act 14 | proKLK7 act conf inactive | EDANS-DABCYL int inactive
CN(Cc1ccccc1)C(=O)c1cccc(NC(=O)Cc2ccc(NC(=O)C3CCCN(C(=O)CCc4ccccc4)C3)cc2)c1 (stereo not given)	none
O=C(c1ccc(-c2nnc(Nc3cccc(Cl)c3)c3ccccc23)cc1)N1C[C@H]2C[C@H](C1)c1cccc(=O)n1C2	none
FC(F)(F)c1nc2nc(Cl)c(Cl)nc2n1CCCN1CCOCC1	proKLK7 act 24.6 | proKLK7 act conf inactive | EDANS-DABCYL int inactive
O=C(O)C1CC=CCC1C(=O)N1CCN(c2nc(-c3ccccc3)c3ccccc3n2)CC1 (stereo not given)	proKLK7 act 79.9 | proKLK7 act conf inactive | EDANS-DABCYL int inactive
CC(C)Cc1nc2n[nH]c(N)c2c2c1COC(C)(C)C2	none
N=c1c(C(=O)NCC2CCCO2)cc2c(=O)n3ccccc3nc2n1Cc1ccccc1 (stereo not given)	proKLK7 act 118 | proKLK7 act conf 24 | EDANS-DABCYL int 23
CCOC(=O)N1CCN(C2=Nc3cccc4cccc2c34)CC1	proKLK7 act 54.9 | proKLK7 act conf 18.3 | EDANS-DABCYL int 28.2
O=C(/C=C/c1cccs1)Nc1nccs1	proKLK7 act 15.1 | proKLK7 act conf inactive | EDANS-DABCYL int 17.1
O=C(Nc1ccccc1)c1ccccc1N=Cc1cccc(O)c1	proKLK7 act 31.6 | proKLK7 act conf 15.4 | EDANS-DABCYL int 16.7
COCCn1c(N)c(C(=O)NCC2CCCO2)c2nc3ccccc3nc21 (stereo not given)	proKLK7 act 13 | proKLK7 act conf inactive | EDANS-DABCYL int inactive
O=C(CCc1ccccc1)N[C@@H]1c2ccccc2CC[C@@H]1OCc1ccccc1	none
Cc1cc(F)ccc1NC(=O)CCc1ccc(S(=O)(=O)N2CCOCC2)cc1	none
Cc1ccccc1C(=O)N(C)[C@H]1C[C@H]2c3[nH]c4ccccc4c3CCN2C(=O)[C@H]1[C@H](C)O	proKLK7 act 78.1 | proKLK7 act conf 27.2 | EDANS-DABCYL int 27.1
